Assay results published in PubChem BioAssay AID743269 (The Scripps Research Institute Molecular Screening Center, 2014).
About 2,400 (0.65%) of roughly 370,000 compounds were called active. Many of the other results were omitted from the sample, so actives are more common in it than they were. Unmarked numbers belong to inactive results.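 The calls were made as follows: active = inhibition above the screen-wide mean plus 3 SD (cut at about 13% in these data); inactive = the rest.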

These molecules were tested on HIV-1 integrase (with human LEDGF/p75) (assay: blockers of LEDGF/p75-dependent integrase strand transfer – biochemical, TR-FRET, high throughput, primary screen (AID 743269;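 also: signal is the Cy5 over europium emission ratio at 671 and 618 nm; 0% = plate median of compound wells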)). Conditions: TR-FRET IN-LEDGF/p75 DNA integration, Eu/Cy5; at 3.7 µM; hits give high values.

| Compound | inhibition |
| --- | --- |
| O=C(CSc1nc2sc3c(c2c(=O)n1-c1ccccc1)CCCC3)NN=Cc1ccc(OCc2ccccc2)cc1 | -1.95% |
| NC1=CC(=O)C(=O)c2cccnc21 | 40% (active) |
| CCOC(=O)c1ccc(NC(=O)c2c(NCc3ccccc3)[nH]c(=O)[nH]c2=O)cc1 | 2.44% |
| CCn1c(SCC(C)=O)nc2sc3c(c2c1=O)CCCC3 | 4.15% |
| COc1ccc(/C=C2\CC3(OC(C)=O)CCCN2C3)cc1 (stereo not drawn) | -2.77% |
| COc1cccc(CNC(=O)C2CCCN(c3nc4ccccc4o3)C2)c1OC (stereo not drawn) | 3.24% |
| O=C(CSc1nc2ccccc2n1Cc1ccccc1Cl)N/N=C\c1c[nH]c2ccccc12 | 5.76% |
| O=S(=O)(c1cc(Cl)ccc1Cl)N1CCN(Cc2ccco2)CC1 | -3.53% |
| CCn1nc(C)c(CN2CCN(Cc3ccc(OC)c(C)c3C)C(CCO)C2)c1C (stereo not drawn) | 13.4% (active) |
| CC(=O)c1ccc(OCC(=O)N(C)C2CCS(=O)(=O)C2)cc1 (stereo not drawn) | 1.55% |
| COC(=O)[C@@]12CCCCC3=C1N(CCC3)C(=O)[C@H]2CC(=O)NCc1cccc2ccccc12 | 0.3% |
| O=C(Nc1cc(F)cc(F)c1)OC1CCC12CCC(c1ccccc1)CC2 (stereo not drawn) | -2.65% |
| CCOC(=O)C(=O)N(Cc1ccccc1)c1ccccc1C(=O)Nc1cc(OC)ccc1OC | 0.37% |
| O=C(CNS(=O)(=O)c1ccccc1F)N1CCN(c2ccccn2)CC1 | -3.63% |
| Cc1sc2nc(SCC(N)=O)n(C)c(=O)c2c1C | 1.58% |
| CC(=O)N1CCc2cc(S(=O)(=O)NCCC(=O)N3CCCC3)ccc21 | -3.8% |
| CC(=O)NC(CC(=O)O)c1ccc(F)cc1 (stereo not drawn) | -3.02% |
| COc1ccc(S[C@]2(C(=O)N(C)C)CC(=O)N(c3ccc(OC)cc3)[C@@H]2c2ccc(OC)cc2)cc1 | 2.73% |
| O=[N+]([O-])c1ccc(C=Nc2ccc(Cl)cc2Cl)s1 | -0.56% |
| CCOC(=O)c1csc(NC(=O)C2CCCN(S(=O)(=O)c3ccc(Cl)s3)C2)n1 (stereo not drawn) | 3.42% |
| COc1ccc(C2C(C#N)=C(N)Oc3n[nH]c(C)c32)cc1CN1CCN(c2ccc(F)cc2)CC1 (stereo not drawn) | 6.04% |
| CN(O)C(=S)c1ccccc1 | 21.8% (active) |
| CN(C)c1ccc(C(CC(=O)O)C(=O)O)cc1 (stereo not drawn) | 18.1% (active) |
